Screening data: PubChem BioAssay, National Center for Advancing Translational Sciences (NCATS)
Hits are enriched below; roughly 15% of the tested compounds scored in any of these assays.
HCMV antiviral: qHTS Assay for inhibitors of the human cytomegalovirus (HCMV); activity change, negative = inhibition, % at 57.5 µM; 410,000 compounds, 4.5% hits; HFF cells, HCMV-luciferase reporter, 72 h; stronger effect = lower value; in the data active = activity change below about -60%; inconclusive = no clear call, values can overlap the other calls; inactive = above about -39%; note: % is set by controls: 0 for no effect and ±100 for the full control effect
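Inhibition of viral replication was scored as loss of reporter luminescence in HFFs infected with HCMV-luciferase (MOI 1 PFU/cell) for 72 h; compounds tested at 2 doses, normalized to buffer and Salinomycin controls.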
Pf growth 48h: Primary qHTS for delayed death inhibitors of the malarial parasite plastid, 48 hour incubation; P. falciparum luciferase growth in erythrocytes, 48 h; Potency, µM (titrated, usually from 28.7 µM), for inactives: at the highest dose activity change, negative = inhibition, hits mostly inhibitors; 310,000 compounds, 5.9% hits; AID 504832, 2011; note: potency is the fitted concentration of half-maximal effect; % is set by controls: 0 for no effect and ±100 for the full control effect
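Compounds are pin-transferred into medium, infected erythrocytes (2% hematocrit, 0.1% parasitemia final) are added, and plates sit one parasite generation at 37 C in 5% CO2. Detection reagent is then added and luminescence measured.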
Sm TGR block: qHTS Assay for the Inhibitors of Schistosoma Mansoni Peroxiredoxins; purified TGR, DTNB reduction, TNB absorbance 405 nm; AID 485364, 2010; 360,000 compounds, 3% hits; Schistosoma mansoni thioredoxin glutathione reductase (TGR), Q962Y6; Potency, µM (titrated, usually from 114 µM), for the others: top-dose activity change, negative = inhibition, actives largely listed as inhibitors; note: potency is the fitted concentration of half-maximal effect; % is set by controls: 0 for no effect and ±100 for the full control effect; nearly all actives have a fitted effect of over 60% in size
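TGR 20 nM + NADPH 100 uM (dispensed conc.), cpd preinc 15 min RT; start with NADPH (500 uM addition) then DTNB (15 mM addition). Kinetic TNB absorbance, 405 nm filter. Four-parameter Hill fit across titration.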
SARS PLpro yeast-1: qHTS of Yeast-based Assay for SARS-CoV PLP; S. cerevisiae expressing SARS-CoV PLpro, growth rescue; Potency, µM (doses to about 32.9 µM), inactives show top-dose activity, positive = growth rescue, most hits filed as activators; 330,000 compounds, 0.19% hits; AID 485353, 2010; calls by dose curve; note: potency is the fitted concentration of half-maximal effect; 0% is about no effect; nearly all actives have a fitted effect of over 55% in size
HCV inhibitor: qHTS Assay for Inhibitors of Hepatitis C Virus (HCV). AID 651820, 2012. Huh7.5.1 HCVcc-Cre infection, luciferase reporter, 44 h. 340,000 compounds, 3.4% hits. Potency, µM (doses to about 41.8 µM), without a hit: at the highest dose activity change, negative = inhibition, usual class: inhibitors; note: potency is the fitted concentration of half-maximal effect; % is set by controls: 0 for no effect and ±100 for the full control effect
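Antiviral activity was scored by luciferase reporter output from cells infected with HCVcc-Cre (~0.5 moi) in presence of compound, 44 h infection period, cells seeded 1,000/well 4 h prior.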
Pf growth 96h: Primary qHTS for delayed death inhibitors of the malarial parasite plastid, 96 hour incubation. P. falciparum luciferase reporter growth, 96 h. Potency, µM (highest dose often 28.7 µM), inactives show at the highest dose activity change, negative = inhibition, actives largely listed as inhibitors. 320,000 compounds, 6.9% hits. AID 504834, 2011; note: potency is the fitted concentration of half-maximal effect; % is set by controls: 0 for no effect and ±100 for the full control effect
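Delayed-death screen, second-generation endpoint: infected erythrocytes, 2% hematocrit, 0.05% parasitemia final; 96 hours at 37 C, 5% CO2; luciferase detection reagent; luminescence decrease equals reduced growth.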
SARS PLpro yeast-2: qHTS of Yeast-based Assay for SARS-CoV PLP: Hit Validation; 1,000 compounds, 19% hits; shares compounds with SARS PLpro yeast-1; calls only; yeast expressing SARS-CoV PLpro, growth phenotype rescue; AID 652038, 2013; call rule not given here
* hit, by the source's call. Unless noted, calls come from the whole dose curve; as a rule, active = well fitted curve in the direction sought with a large enough effect; inconclusive = small, poorly fitted or top-dose-only effect, or another doubt; inactive = no such curve, though single readings can be large; an effect the other way counts as inactive or inconclusive.

What do the screens show for `CC(/C=N/Nc1nc(C)cc(C)n1)=C\c1ccc(C(C)C)cc1`?
HCMV antiviral: -4; Pf growth 48h: 10µM*; Sm TGR block: -7%; SARS PLpro yeast-1: 11µM*; HCV inhibitor: -10%; Pf growth 96h: inconclusive; SARS PLpro yeast-2: active

Results for O=C(Nc1ccc(F)cc1)C(c1ccccc1)N1CCN(S(=O)(=O)c2ccccc2)CC1 (configuration not stated) ?
HCMV antiviral: -3; Pf growth 48h: -12%; Sm TGR block: -2%; SARS PLpro yeast-1: inconclusive; HCV inhibitor: inconclusive; Pf growth 96h: inconclusive; SARS PLpro yeast-2: inactive

What do the screens show for `CCOC(=O)C(Cc1ccccc1)C(=O)Nc1cccc(C)c1` (configuration not stated)?
HCMV antiviral: -27; Pf growth 48h: 16%; Sm TGR block: -8%; SARS PLpro yeast-1: 22µM*; HCV inhibitor: 20%; Pf growth 96h: inconclusive; SARS PLpro yeast-2: inactive

What do the screens show for `O=C(Nc1nc(-c2ccccc2)cs1)c1ccc2c(=O)n3c(nc2c1)CCCCC3`?
HCMV antiviral: -90*; Pf growth 48h: 2%; Sm TGR block: 4%; SARS PLpro yeast-1: inconclusive; HCV inhibitor: 2.5µM*; Pf growth 96h: inconclusive; SARS PLpro yeast-2: inactive

How did O=C(O)/C=C/C(=O)NNc1ncnc2ccccc12 do in these assays?
HCMV antiviral: 0; Pf growth 48h: 40%; Sm TGR block: -22%; SARS PLpro yeast-1: 5%; HCV inhibitor: -5%; Pf growth 96h: 0%

Results for Cc1ccc(C)n1-c1ccc(C#N)cn1 ?
HCMV antiviral: -15; Pf growth 48h: 49%; Sm TGR block: -27%; SARS PLpro yeast-1: -1%; HCV inhibitor: 6%; Pf growth 96h: -7%

What do the screens show for `Cc1ccc(C)c(-n2c3nc(=O)n(C)c(=O)c-3cc3ccccc32)c1`?
HCMV antiviral: -20; Pf growth 48h: 0%; Sm TGR block: -35%; SARS PLpro yeast-1: 0%; HCV inhibitor: -24%; Pf growth 96h: -22%

What do the screens show for `CC(C)(C)OC(=O)NCc1ccc(NC(=O)c2nc[nH]c2C(=O)NCCCNC(=O)c2[nH]cnc2C(=O)Nc2ccc(CNC(=O)OC(C)(C)C)cc2)cc1`?
SARS PLpro yeast-1: 6%; HCV inhibitor: 4%

Results for COC(=O)Cc1nnn2c1[C@H](C)[C@H](c1ccccc1Br)OC[C@H](C)C2 ?
HCMV antiviral: 1

What do the screens show for `COc1ccc(CCNC(=O)C(=O)NCC2OCCN2S(=O)(=O)c2ccccc2)cc1OC` (configuration not stated)?
HCMV antiviral: -27; Pf growth 48h: -5%; Sm TGR block: -25%; SARS PLpro yeast-1: 11µM*; HCV inhibitor: -11%; Pf growth 96h: inconclusive; SARS PLpro yeast-2: inactive

How did O=C(c1ccc(C(F)(F)F)cc1)N1CCC(c2noc(-c3ccc(S(=O)(=O)N4CCCC4)cc3)n2)CC1 do in these assays?
HCMV antiviral: -10; Sm TGR block: 3%

Results for COc1cccc(OCCSc2nc(N)cc(N)n2)c1 ?
Sm TGR block: -3%; HCV inhibitor: inconclusive; Pf growth 96h: 8%; SARS PLpro yeast-2: inactive
